A selection: hits, their analogues and other compounds. The true share with any hit is near 7.5%.
NPC1 promoter act: activators of NPC1 promoter; Huh7 NPC1 promoter luciferase reporter, 24 h; Potency, µM (highest dose often 9.22 µM), usual class: activators; 320,000 compounds, 2.4% hits; AID 485313; further: nearly all actives have a fitted effect of over 60% in size
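Stably transfected Huh7 (NPC1 promoter→luciferase), 1500 cells/well in Opti-MEM + 10% FBS, 2 h settle, then compound 24 h at 37 °C. Luminescence after 10 min with Amplite reagent.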
Rab9 promoter act: Rab9 promoter activation. Huh7 Rab9 promoter-luciferase reporter, luminescence, 24 h. Potency, µM (top dose mostly 9.22 µM), usual class: activators. 320,000 compounds, 2.8% hits. AID 485297; further: nearly all actives have a fitted effect of over 60% in size
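Luminescence read-out: Huh7 cells stably expressing Rab9-luciferase, treated 24 h with compound at 37 °C, then lysed with luciferase reagent for 10 min at ambient before reading.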
ELG1 genotox: induces genotoxicity in HEK293T cells with luciferase-tagged ELG1; HEK293T ELG1-luciferase reporter, luminescence, 16 h; Potency, µM (titrated, usually from 46 µM), usual class: activators; 330,000 compounds, 1.3% hits; further: nearly all actives have a fitted effect of over 60% in size
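Genotoxicity was scored as increased ELG1-luciferase reporter signal, measured by ONE-Glo luminescence (30 min, room temperature). Compound or vehicle exposure of the HEK293T reporter cells lasted 16 hr at 37°C.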
SMN2 splice up: increases expression of the SMN2 splice variant. HEK293 SMN2-luciferase splicing reporter, luminescence, 30-36 h. Potency, µM (highest dose often 46.1 µM), usual class: activators. 210,000 compounds, 2.8% hits. AID 1458; further: nearly all actives have a fitted effect of over 55% in size
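HEK293 cells carry an SMN2 minigene-luciferase reporter in which exon 7 inclusion puts luciferase in frame. Cells were seeded at 2000 cells/well, attached for 10-12 hours, then exposed to compounds for 30-36 hours at 37C before ONE-Glo luminescence.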
FLuc counter: counter-screen for miR-21 project: firefly luciferase inhibitors or activators; purified FLuc, Km substrates, luminescence inhibition; Potency, µM (highest dose often 57.5 µM), actives largely listed as inhibitors; 360,000 compounds, 6.9% hits; AID 588342; further: nearly all actives have a fitted effect of over 55% in size
Target sequence (P08659 whole entry, looked up): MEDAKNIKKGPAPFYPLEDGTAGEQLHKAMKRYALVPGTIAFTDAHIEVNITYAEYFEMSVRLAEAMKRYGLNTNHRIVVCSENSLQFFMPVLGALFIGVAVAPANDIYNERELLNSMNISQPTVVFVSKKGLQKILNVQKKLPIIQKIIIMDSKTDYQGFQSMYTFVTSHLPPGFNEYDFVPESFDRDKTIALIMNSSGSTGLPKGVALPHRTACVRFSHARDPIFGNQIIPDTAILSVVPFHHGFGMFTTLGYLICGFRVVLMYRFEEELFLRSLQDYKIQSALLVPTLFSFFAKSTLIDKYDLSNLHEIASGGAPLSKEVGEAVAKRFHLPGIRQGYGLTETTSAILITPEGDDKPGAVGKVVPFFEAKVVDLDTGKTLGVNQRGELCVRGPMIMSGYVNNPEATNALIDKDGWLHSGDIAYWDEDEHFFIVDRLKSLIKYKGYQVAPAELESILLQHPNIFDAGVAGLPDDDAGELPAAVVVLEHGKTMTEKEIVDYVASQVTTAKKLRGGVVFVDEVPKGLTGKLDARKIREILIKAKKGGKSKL
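Purified P. pyralis luciferase (10nM final) with 10uM D-luciferin and 10uM ATP (Km levels) in 50mM Tris acetate pH 7.5, 10mM Mg acetate, 0.01% Tween-20, 0.05% BSA; qHTS 6-point titration, ~60 µM downward; luminescence read.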
Numbers stand for hits; – = inactive; ? = inconclusive; · = no result given; [ ] = dose if it differs, or a comment. The call rests on the fitted dose curve; in most records, active means well fitted curve in the direction sought with a large enough effect; inconclusive means small, poorly fitted or top-dose-only effect, or another doubt; inactive means no such curve, though single readings can be large; an effect the other way counts as inactive or inconclusive.

SMILES	NPC1 promoter act	Rab9 promoter act	ELG1 genotox	SMN2 splice up	FLuc counter
O=S(=O)(N/N=C\c1ccc(-c2ccccc2Cl)o1)c1ccccc1	–	–	–	–	–
COc1ccc2c(=O)c(C(=O)NCCc3ccc(OC)c(OC)c3)c[nH]c2c1	–	–	–	–	–
CCOC(=O)C1=C(C)N(C[C@@H]2CC[C@@H](Cc3ccc4cc(OC)ccc4c3)O2)C(=O)NC1c1ccccc1 (some centres not stated)	·	·	–	·	·
O=C(Nc1ccc(-c2ccccc2)cc1)c1ccco1	–	–	–	–	–
Cc1cc(C)c(C(=O)/C=C/c2ccc3c(c2)OCO3)c(=O)[nH]1	–	–	–	·	–
CCOC(=O)N1CCN(C(=O)/C=C/c2ccc([N+](=O)[O-])cc2)CC1	–	–	–	–	–
COc1cc(/C=C/C(=O)NC(=O)c2ccccc2O)ccc1OC(C)=O	?	?	?	·	3.01µM
CCc1nnc(NC(=O)c2cc(-c3ccc(C)o3)nc3ccccc23)s1	–	–	–	·	10.7µM
CCN(CC)c1ccc(/C=N\NC(N)=O)cc1	–	–	–	–	?
CN(C)c1ccc(C(=O)Nc2ccc(CN3CCS(=O)(=O)CC3)cc2)cc1	–	–	–	·	13µM
CC1CCCCC1NC(=O)CSc1nnc(COc2ccccc2Cl)o1 (configuration not stated)	–	–	–	–	21µM
CCOC(=O)c1oc2ccc(CNCCO)c(Cl)c2c1C	–	–	?	–	17µM
COc1cccc(C(=O)Nc2cccc(-c3ccc(N4CCOCC4)nn3)c2)c1OC	3.5µM	1.1µM	–	·	0.38µM
C=CCc1c(C)nc(-c2ccccc2)nc1N/N=C(\C)c1ccc(N)cc1	–	–	–	–	12µM
O=C(NCCc1c[nH]c2ccccc12)/C(=C\c1cccs1)NC(=O)c1ccccc1	–	–	–	–	–
CCOc1ccc(S(=O)(=O)NCCC(=O)N2CCCN(C)CC2)cc1	–	–	–	·	–
CCOC(=O)c1cnc2c(ccc3ccccc32)c1Nc1ccccc1OCC	·	·	·	–	–
CCCN1CCN(C(=S)Nc2ccc(SC(F)F)cc2)CC1	–	–	–	–	13.5µM
Cc1ccc(C(=O)Nc2ccccc2Cl)cc1	3.2µM	1.6µM	?	·	6.7µM
Cc1cc(C)cc(Nc2ccc(C(=O)O)cc2N)c1	–	–	–	–	?
O=C1OC(c2ccccc2)=C/C1=C/c1cccs1	–	–	–	–	0.67µM
Cc1c(Cl)cccc1-n1nnc(-c2nc(-c3ccc4c(c3)OCO4)no2)c1C	·	·	·	·	3µM
CC(=O)Oc1cccc(/C=N\NC(=O)C(=O)N/N=C/c2cccc(OC(C)=O)c2)c1	–	–	–	·	–
Oc1ccc(/C=N/Nc2nccnc2Cl)c(O)c1	–	–	?	–	24µM
c1cc(CSc2nnc(-c3ccc4c(c3)OCO4)o2)ccn1	2.5µM	2.5µM	–	–	?
SMILES	NPC1 promoter act	Rab9 promoter act	ELG1 genotox	SMN2 splice up	FLuc counter
NC(=O)c1c(NC(=O)c2cccnc2)sc2c1CCCC2	?	?	?	–	?
CC(C)C(=O)N1CCN(c2ccc(NC(=O)c3ccc4c(c3)OCCO4)cc2Cl)CC1	–	–	–	–	4.3µM
O=C(O)c1ccc(/C=N/Nc2cccc(C(F)(F)F)c2)cc1	2.8µM	2.5µM	?	10µM	21µM
Cc1cc(NC(=O)c2ccco2)ccc1-n1cnnn1	?	?	?	–	21µM
Cc1ccc(C2(C)NC(=O)N(CC(=O)NC(=O)NC(C)C)C2=O)cc1 (configuration not stated)	–	–	–	·	–
Cc1c(C(=O)N2CCOCC2)oc2ccccc12	–	–	–	·	–
Cc1c(C(=O)O)oc2c(F)cccc12	–	–	–	–	–
Cc1ccc(C)c(NC(=O)c2c(Cl)nc3ccccn23)c1	–	–	–	–	–
CCOC(=O)Cn1c(=O)c2c(nc(Br)n2CC(=O)OCC)n(C)c1=O	–	–	–	–	–
c1ccc(CN2CCN(c3ncccn3)CC2)cc1	–	–	–	·	–
O=C(OCC(=O)c1ccc[nH]1)c1ccc(Cl)nc1	–	–	–	·	–
NC(N)=NS(=O)(=O)c1ccc(N/C=C\C(=O)c2ccncc2)cc1	–	–	–	·	–
O=C(O)CNC(=O)[C@H]1NC(C(F)(F)F)(C(F)(F)F)OC1(C(F)(F)F)C(F)(F)F	·	·	·	–[9.22 µM]	·
COc1cccc(NC(=O)/C=C/c2ccco2)c1	?	2.51µM	?	12.6µM	10.7µM
CC(C)C(=O)N(c1ccc(F)cc1)C1C=CS(=O)(=O)C1 (configuration not stated)	–	–	–	·	–
Cc1cc(NC(=O)C2CCCO2)ccc1Br (configuration not stated)	–	–	–	–	–
CCn1c(C(=O)NC2CCC(C)CC2)cc2sccc21 (configuration not stated)	3.5µM	?	?	·	15µM
NC(=O)/C=C\c1cn(-c2ccccc2)nc1-c1ccc2c(c1)OCCO2	–	–	–	–	–
CC(=O)c1cccc(NC(=O)NNC(=O)c2ccc(Cl)cc2Cl)c1	–	–	–	·	–
COc1ccc(/C(O)=C2/C(=O)C(=O)N(CCN(C)C)C2c2cccnc2)cc1C (configuration not stated)	–	–	–	·	–
Cc1c2c(nc3ccccc13)CCC(C(C)(C)C)C2 (configuration not stated)	–	–	–	?	12µM
COc1ccc(NC(=O)c2c(NC(=O)C(F)(F)F)sc3c2CCCCC3)cc1	·	·	·	–	13.5µM
O=c1c2ccccc2nnn1CSc1ccccc1	1µM	0.56µM	?	7.9µM	1.9µM
Cc1cccc(C(=O)NCC(=O)OCC(=O)N2CCc3ccccc32)c1	–	–	–	–	–
O=C(CSc1nnc2ccccn12)Nc1ncc(Cl)cc1Cl	–	?	18µM	?	?
SMILES	NPC1 promoter act	Rab9 promoter act	ELG1 genotox	SMN2 splice up	FLuc counter
Cc1ccc(S(=O)(=O)N2CCN(C(=O)COC(=O)COc3cccc(C(F)(F)F)c3)CC2)c(C)c1	·	·	–	·	·
Cc1ccsc1C(=O)OCC(=O)N1CCc2ccccc2C1	2.8µM	0.79µM	?	25µM	8.5µM
Cc1csc2nc(-c3cccc(NC(=O)c4cccc(F)c4)c3)cn12	·	·	·	·	9.5µM
Nc1ccc2oc(-c3ccccn3)nc2c1	?	?	?	2.8µM	19µM
CCCCN(CC)C(=O)CSc1c2c(nc3ccc(Cl)cc13)CCCC2	·	·	·	–	–
CCN1CCN(CCOc2cccc(Cl)c2Cl)CC1	–	–	–	·	–
CC1=CC(C)=Nc2ccc(C)cc2N1	–	–	7.1µM	–	15µM
Cc1cccnc1Nc1nc(-c2ccc(O)cc2O)cs1	?	3.2µM	?	·	15µM
N/C(=N\OC(=O)C(c1ccccc1)c1ccccc1)c1ccccn1	–	–	–	–	–
COCCN1Cc2cccc(C(=O)Nc3ccc(C)c(C)c3)c2C1=O	–	–	–	–	7.6µM
O=C(O)c1cc(-c2ccc(-c3c(-c4ccc5c(c4)OCO5)noc3-c3ccsc3)cc2)nc2ccccc12	?	–	–	·	19µM
Cc1nc(N2CCN(C(=O)c3ccco3)CC2)nc2c1C(=O)CCC2	0.316µM	0.1µM	0.461µM	·	0.757µM
COc1cn(-c2ccccc2)nc1C(=O)Nc1ccc(C)cc1Cl	–	–	–	·	6.7µM
